Data published in PubChem BioAssay AID1159580 (chemical genetic matrix, 2015).
“And” between values parts separate entries of the source, which are not always exact repeats. Equal values may be shown once. Screen size: about 5,500 compounds; about 2,000 (36%) were called active. Inconclusive results (about 18%) are left out. Rule as the data show it: active = normalized growth mostly below about 0.91 (no sharp cut-off); inconclusive = no clear call, values can overlap the other calls; inactive = mostly above about 0.92. This is one part of the list.

Experiment: chemical genetic growth profiling, strain panel (AID 1159580);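 also: tested at 20 µM; growth read once vehicle control cultures reached saturation at 30 °C; 1 = growth at the plate median or of vehicle wells; lower values mean less growth of the strain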
Details: S. cerevisiae deletion strains, growth OD

Measured: normalized growth

CC(=O)OCC(=O)[C@@]12OC3(CCCC3)O[C@@H]1CC1C3CCC4=CC(=O)C=C[C@]4(C)[C@@]3(F)[C@@H](O)C[C@@]12C (stereo partly specified)
inactive: locus YAL013W, strain DEP1, active compounds read low 1.02 | locus YAL021C, strain ccr4, active compounds read low 1.01 | locus YAL026C, strain drs2, active compounds read low 1.02 | locus YAL030W, strain snc1, active compounds read low 1.02 | locus YBL061C, strain skt5, active compounds read low 1.03 | locus YBR009C, strain hhf1, active compounds read low 1.01 | locus YBR021W, strain FUR4, active compounds read low 1.02 | locus YBR023C, strain chs3, active compounds read low 1.01 | locus YBR171W, strain sec66, active compounds read low 1.02 | locus YBR229C, strain ROT2, active compounds read low 1.02 | locus YBR231C, strain swc5, active compounds read low 1.02 | locus YBR279W, strain paf1, active compounds read low 1.01 | locus YCL011C, strain gbp2, active compounds read low 1.02 | locus YCL016C, strain dcc1, active compounds read low 1.01 | locus YCL029C, strain bik1, active compounds read low 0.985 | locus YCL069W, strain vba3, active compounds read low 1.02 | locus YCR088W, strain abp1, active compounds read low 1.02 | locus YDL005C, strain med2, active compounds read low 1.02 | locus YDL035C, strain GPR1, active compounds read low 1.01 | locus YDL040C, strain nat1, active compounds read low 1.02 | locus YDL074C, strain BRE1, active compounds read low 0.972 | locus YDL101C, strain DUN1, active compounds read low 1.01 | locus YDL134C, strain PPH21, active compounds read low 1.01 | locus YDL185W, strain tfp1, active compounds read low 1 | locus YDL192W, strain arf1, active compounds read low 1 | locus YDR001C, strain nth1, active compounds read low 1.02 | locus YDR069C, strain doa4, active compounds read low 1.01 | locus YDR101C, strain arx1, active compounds read low 0.984 | locus YDR137W, strain rgp1, active compounds read low 1.02 | locus YDR150W, strain NUM1, active compounds read low 1.02 | locus YDR159W, strain sac3, active compounds read low 1.02 | locus YDR162C, strain NBP2, active compounds read low 1.02 | locus YDR195W, strain ref2 1.03 | locus YDR297W, strain sur2, active compounds read low 1.02 | locus YDR318W, strain mcm21, active compounds read low 1 | locus YDR334W, strain swr1, active compounds read low 1.02 | locus YDR335W, strain msn5, active compounds read low 1.01 | locus YDR388W, active compounds read low 1 | locus YDR392W, strain spt3, active compounds read low 1.03 | locus YDR502C, strain sam2, active compounds read low 1.02 | locus YEL003W, strain gim4, active compounds read low 1.02 | locus YEL037C, strain rad23, active compounds read low 1.02 | locus YEL061C, strain CIN8 (second series), active compounds read low 1.03 | locus YEL061C, strain CIN8, active compounds read low 1.01 | locus YER015W, strain faa2, active compounds read low 1.01 | locus YER016W, strain bim1, active compounds read low 1.03 | locus YER110C, active compounds read low 1 | locus YER111C, strain swi4, active compounds read low 1.02 | locus YER155C, strain BEM2 (second series), active compounds read low 1.08 | locus YER155C, strain BEM2, active compounds read low 1.02 | locus YER167W, strain BCK2, active compounds read low 1.02 | locus YFR010W, strain ubp6, active compounds read low 1.02 | locus YGL078C, strain dbp3, active compounds read low 0.987 | locus YGL086W, strain mad1, active compounds read low 1 | locus YGL167C, strain pmr1, active compounds read low 1.03 | locus YGL173C, strain kem1, active compounds read low 1.02 | locus YGL227W, strain vid30, active compounds read low 1.02 | locus YGL240W, strain doc1, active compounds read low 1.03 | locus YGL248W, strain PDE1, active compounds read low 1.01 | locus YGL253W, strain hxk2, active compounds read low 0.963 | locus YGR078C, strain PAC10, active compounds read low 1.01 | locus YGR135W, strain pre9, active compounds read low 0.989 | locus YGR229C, strain SMI1, active compounds read low 1.03 | locus YGR252W, strain gcn5, active compounds read low 1.04 | locus YHR013C, strain ard1, active compounds read low 1.03 | locus YHR027C, strain rpn1, active compounds read low 1.02 | locus YHR030C, strain SLT2, active compounds read low 1.01 and 0.976 | locus YHR079C, strain IRE1 (second series), active compounds read low 0.986 | locus YHR079C, strain IRE1, active compounds read low 0.978 | locus YHR094C, strain hxt1, active compounds read low 0.991 | locus YHR129C, strain ARP1, active compounds read low 1.01 | locus YHR142W, strain chs7, active compounds read low 1 | locus YHR200W, strain rpn10, active compounds read low 0.994 | locus YIL066C, strain RNR3, active compounds read low 1.01 | locus YIL073C, strain SPO22, active compounds read low 0.966 | locus YIL125W, strain kgd1, active compounds read low 1.01 | locus YIR030C, strain dcg1, active compounds read low 0.992 | locus YJL092W, strain hpr5, active compounds read low 1.02 | locus YJL095W, strain BCK1 (second series), active compounds read low 1.02 | locus YJL095W, strain BCK1, active compounds read low 1.01 and 0.989 | locus YJL115W, strain asf1, active compounds read low 1.03 | locus YJL129C, strain trk1, active compounds read low 1.01 | locus YJL134W, strain LCB3, active compounds read low 1.01 | locus YJL154C, strain vps35, active compounds read low 1.02 | locus YJL164C, strain tpk1, active compounds read low 1 | locus YJL166W, strain qcr8, active compounds read low 1.02 | locus YJL168C, strain set2, active compounds read low 1 | locus YJL187C, strain SWE1 (second series), active compounds read low 1.01 | locus YJL187C, strain SWE1, active compounds read low 1.03 | locus YJR043C, strain POL32, active compounds read low 0.988 | locus YJR066W, strain TOR1, active compounds read low 0.968
